# Rows were chosen to be rich in hits. Some 3.1% of all compounds tested hit in one or more screens of this group.
# Calb FLC – C. albicans growth inhibition with fluconazole, primary screen, CaCi-2 strain, Alamar Blue fluorescence | growth inhibition, % (no concentration beside the values) | 300,000 tested, 0.57% active | C. albicans CaCi-2 (fluconazole-resistant clinical isolate) + fluconazole, 48 h;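 active means growth inhibition above about 58% in most replicates, limit read from the data, passing the limit was not always enough; inconclusive means exactly half the replicates above a set limit; inactive means most replicates below a set limit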;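 further: all wells also contain fluconazole at 8 µg/ml as a sub-toxic cotreatment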
# SUMO Mot1 rescue – yeast Mot1-301 growth rescue at high temperature, primary screen, SUMOylation pathway inhibitor project, S. cerevisiae, ATP luminescence, 38.5C. 320,000 tested, 1% active. AID 2716, 2010. S. cerevisiae Mot1-301 growth rescue; percent above DMSO median, 100 means doubled. growth rescue, % at 18.8 µM;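 active means every valid replicate shows activation above 250% relative to neutral control wells; inactive means the rest, any valid replicate at or below 250%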
# ATG4B inhibitor – ATG4B protease inhibitors, primary screen, biochemical, fluorescence, uHTS | ATG4B cleavage of LC3-PLA2, NBD-HPC fluorescence, 1 h | inhibition, % at 8.33 µM | 340,000 tested, 0.51% active; in the data active means inhibition above about 40%
# FAS TE block – FAS thioesterase domain inhibitors, primary screen, biochemical, fluorescence intensity, uHTS | recombinant FAS-TE, OMFH fluorogenic substrate, fluorescence endpoint | Fatty acid synthase (Homo sapiens), P49327 | 360,000 tested, 0.67% active | inhibition, % at 15 µM;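 active means compounds whose normalised, plate-corrected inhibition of enzyme fluorescence in the single-dose primary screen is 50% or more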
# Target sequence (P49327 whole entry, looked up, the tested form may be a part): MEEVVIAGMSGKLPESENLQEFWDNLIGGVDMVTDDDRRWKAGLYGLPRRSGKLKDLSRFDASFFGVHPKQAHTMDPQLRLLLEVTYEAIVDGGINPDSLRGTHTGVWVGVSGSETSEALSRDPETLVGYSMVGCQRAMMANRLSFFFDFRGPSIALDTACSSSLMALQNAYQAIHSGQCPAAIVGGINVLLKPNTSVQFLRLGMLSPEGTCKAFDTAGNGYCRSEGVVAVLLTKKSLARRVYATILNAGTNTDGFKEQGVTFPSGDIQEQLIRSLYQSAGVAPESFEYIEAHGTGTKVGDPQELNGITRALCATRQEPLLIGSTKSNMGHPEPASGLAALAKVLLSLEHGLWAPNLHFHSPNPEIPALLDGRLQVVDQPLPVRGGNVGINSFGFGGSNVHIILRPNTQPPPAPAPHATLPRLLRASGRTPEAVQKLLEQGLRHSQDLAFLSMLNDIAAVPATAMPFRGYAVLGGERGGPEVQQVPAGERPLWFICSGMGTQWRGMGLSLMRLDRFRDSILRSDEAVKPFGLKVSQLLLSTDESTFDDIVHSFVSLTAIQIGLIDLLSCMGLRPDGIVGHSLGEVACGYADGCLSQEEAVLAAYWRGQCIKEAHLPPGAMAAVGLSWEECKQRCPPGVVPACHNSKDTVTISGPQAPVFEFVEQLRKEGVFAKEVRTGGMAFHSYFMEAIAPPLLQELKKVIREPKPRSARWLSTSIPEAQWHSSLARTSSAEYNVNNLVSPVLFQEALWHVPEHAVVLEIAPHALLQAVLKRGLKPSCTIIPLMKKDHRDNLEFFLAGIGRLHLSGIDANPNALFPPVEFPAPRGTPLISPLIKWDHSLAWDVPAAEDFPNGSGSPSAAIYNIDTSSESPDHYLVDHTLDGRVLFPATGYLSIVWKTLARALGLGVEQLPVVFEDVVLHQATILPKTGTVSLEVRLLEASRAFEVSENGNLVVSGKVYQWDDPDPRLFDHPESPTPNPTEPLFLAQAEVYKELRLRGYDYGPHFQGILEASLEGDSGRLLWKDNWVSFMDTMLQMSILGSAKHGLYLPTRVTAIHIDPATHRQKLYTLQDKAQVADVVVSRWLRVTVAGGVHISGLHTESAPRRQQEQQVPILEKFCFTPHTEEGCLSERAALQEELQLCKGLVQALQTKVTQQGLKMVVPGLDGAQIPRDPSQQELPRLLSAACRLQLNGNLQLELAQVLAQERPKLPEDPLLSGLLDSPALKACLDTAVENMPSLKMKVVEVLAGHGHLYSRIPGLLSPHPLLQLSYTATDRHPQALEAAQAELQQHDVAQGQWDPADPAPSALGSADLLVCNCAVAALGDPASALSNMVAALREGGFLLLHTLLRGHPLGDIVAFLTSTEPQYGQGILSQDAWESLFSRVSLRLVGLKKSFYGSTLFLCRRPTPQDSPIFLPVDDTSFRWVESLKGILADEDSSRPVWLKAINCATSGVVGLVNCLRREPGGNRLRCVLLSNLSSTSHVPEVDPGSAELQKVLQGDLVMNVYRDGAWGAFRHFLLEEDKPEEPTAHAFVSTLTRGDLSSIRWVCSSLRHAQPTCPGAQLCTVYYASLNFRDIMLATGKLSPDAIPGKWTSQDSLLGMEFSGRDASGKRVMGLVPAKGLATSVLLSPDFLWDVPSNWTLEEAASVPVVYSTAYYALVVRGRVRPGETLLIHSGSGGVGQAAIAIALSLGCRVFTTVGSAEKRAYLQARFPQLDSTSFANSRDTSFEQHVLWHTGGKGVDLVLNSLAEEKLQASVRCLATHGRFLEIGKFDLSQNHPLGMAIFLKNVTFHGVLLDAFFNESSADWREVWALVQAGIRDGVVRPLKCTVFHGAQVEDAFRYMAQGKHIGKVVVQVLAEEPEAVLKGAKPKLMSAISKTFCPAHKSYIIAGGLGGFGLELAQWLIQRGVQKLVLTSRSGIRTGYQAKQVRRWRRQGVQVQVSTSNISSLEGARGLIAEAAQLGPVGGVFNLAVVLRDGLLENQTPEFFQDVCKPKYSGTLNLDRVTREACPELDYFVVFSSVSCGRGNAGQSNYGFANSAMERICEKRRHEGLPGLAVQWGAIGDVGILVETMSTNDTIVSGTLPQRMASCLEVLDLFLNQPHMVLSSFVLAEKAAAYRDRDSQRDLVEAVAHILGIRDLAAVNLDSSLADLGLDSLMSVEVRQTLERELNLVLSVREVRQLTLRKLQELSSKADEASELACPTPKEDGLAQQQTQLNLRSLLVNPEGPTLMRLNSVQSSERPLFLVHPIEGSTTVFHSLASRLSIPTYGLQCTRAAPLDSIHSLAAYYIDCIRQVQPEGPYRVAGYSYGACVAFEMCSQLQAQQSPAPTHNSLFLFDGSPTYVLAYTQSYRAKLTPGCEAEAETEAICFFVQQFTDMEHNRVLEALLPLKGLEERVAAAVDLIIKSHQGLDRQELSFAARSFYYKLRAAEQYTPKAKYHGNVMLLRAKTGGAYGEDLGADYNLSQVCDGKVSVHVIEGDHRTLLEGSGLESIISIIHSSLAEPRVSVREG
# NadD block – inhibitors of S. aureus NadD, primary screen, biochemical, colorimetric, uHTS. Nicotinate-nucleotide adenylyltransferase NadD (Staphylococcus aureus N315). purified NadD enzyme, colorimetric absorbance read-out. inhibition, % at 20 µM. 360,000 tested, 0.78% active. AID 602399, 2012; in the data active means inhibition above about 26%
# ATG4B confirm – ATG4B protease inhibitors, retest, confirmation, biochemical, fluorescence, single concentration; ATG4B protease fluorescent substrate cleavage assay; AID 504757, 2011; 320 tested, 92% active; shares compounds with ATG4B inhibitor; inhibition, % at 8.33 µM; in the data active means inhibition above about 39%
# PLA2 ctr – PLA2 enzyme inhibition, counter-screen for ATG4B inhibitor project, biochemical, single concentration, uHTS hits; shares compounds with ATG4B inhibitor; purified PLA2, NBD-C6-HPC fluorescence, 45 min; inhibition, % at 8.33 µM; 1,600 tested, 66% active; AID 588402, 2011; in the data active means inhibition above about 50%
# Numbers stand for hits; - = inactive; ? = inconclusive; . = not tested or not shown.
SMILES,Calb FLC,SUMO Mot1 rescue,ATG4B inhibitor,FAS TE block,NadD block,PLA2 ctr,others
CC(C)(C)c1ccc(C(=O)C2CCCN(C(=O)c3ccccn3)C2)cc1 (stereo not given),-,.,43.1,-,-,-,ATG4B confirm=80.6
CCn1nc([N+](=O)[O-])c(C(C#N)c2nc3ccccc3n2C)c(Cl)c1=O (stereo not given),-,-,71.7,-,-,74.7,
O=C(CSc1nc2ccc(Cl)cc2[nH]1)NCCc1ccc(Cl)cc1,-,-,46,-,-,50,
Cc1ccc(S(=O)(=O)CCC(=O)OCC(=O)NC(C)c2ccccc2)cc1 (stereo not given),.,-,-,-,-,.,
CCCCCCCOC(=O)C[N+](C)(C)CCOC1CC2CCC1(C)C2(C)C (stereo not given),107.5,.,52.7,-,-,-,ATG4B confirm=47.8
O=C(CSCc1cccc(Cl)c1)Nc1ccccc1-c1ccccc1,?,-,47.1,-,-,51.4,
Cc1ccccc1Oc1cc(NC(=O)CCCn2nc(C)c([N+](=O)[O-])c2C)cc([N+](=O)[O-])c1,-,-,66,-,-,63,
CN1CCC2(CC1)N=C(c1ccc(F)cc1)C(=S)N2C(=O)c1ccc(C(C)(C)C)cc1,-,-,45,-,-,-,
O=C(c1cccc(C(F)(F)F)c1)N1CCN(CCc2ccccc2)CC1,-,-,-,-,-,.,
Cc1ccc([C@H]2C(C(=O)O)=C[C@@H](C(C)(C)C)N2S(=O)(=O)c2ccc(C)cc2)cc1,.,-,-,-,-,.,
S=C(NCc1ccco1)NC1CCCc2ccccc21 (stereo not given),-,-,63,-,-,-,
Cc1ccccc1NC(=O)COC(=O)c1ccccc1SCC(=O)N1CCCC1,-,-,-,-,-,.,
O=S(=O)(Nc1cc(Cl)cc(Cl)c1)N1CCOCC1,-,-,-,-,-,.,
Cc1c(Cl)cccc1NC(=O)CS(=O)(=O)c1ccccc1,-,-,-,-,-,.,
Fc1ccccc1-c1cc2ccccc2cn1,.,-,-,-,-,.,
CCCn1nc([N+](=O)[O-])c(C(C#N)c2nc3ccccc3s2)c(Cl)c1=O (stereo not given),99.1,-,83.8,-,-,85.3,
COc1ccc(/C=C2/Sc3ccc(C(=O)N4CCc5ccccc5C4)cc3NC2=O)cc1,-,-,69,-,-,82,
Cc1ccc(C(C)C)c(OCC(=O)Nc2ccccc2N2CCN(C)CC2)c1,-,-,54,-,-,66,
CCOc1ccc(C2=CS/C(=C(\C#N)c3nnc4n3CCCCC4)N2CC)cc1,-,-,48.4,-,-,-,ATG4B confirm=72.0
CC1CCN(C2=C(NS(=O)(=O)c3ccccc3)C(=O)c3ccccc3C2=O)CC1,-,-,45.8,-,-,64.5,
CC1(/[N+]([O-])=C/c2ccccc2F)CCCCC1=O (stereo not given),-,-,-,-,-,.,
Cc1cc(C(=O)N/N=C/c2ccc(-c3cccc(Br)c3)o2)n[nH]1,-,-,-,-,-,.,
O=c1cc(O)c2sc3nc(C(F)(F)F)c4c(c3c2[nH]1)CCCCC4,-,-,45.0,-,-,-,ATG4B confirm=59.3
C=CCNc1nc2cc(-c3ccccc3C)sc2c(=O)n1C,.,.,.,-,-,.,
C=C1N(c2ccc(Cl)cc2)C(=O)OC1(C)C,?,-,-,-,-,.,
SMILES,Calb FLC,SUMO Mot1 rescue,ATG4B inhibitor,FAS TE block,NadD block,PLA2 ctr,others
COc1ccccc1NS(=O)(=O)c1cccc(NC(=O)NCCCl)c1,-,-,-,-,-,.,
CC[C@@H]1C=C(C(=O)O)[C@H](c2ccc3c(c2)OCO3)N1S(=O)(=O)c1ccc(C)cc1,.,.,-,-,-,.,
O=C(N/N=C/c1ccccc1Br)C1CC1,-,-,-,-,-,.,
COc1ccc(C(=O)NCC(C)(C)N2CCOCC2)cc1S(=O)(=O)N1CCCC1,.,-,-,-,-,.,
COc1ccc(-c2[nH]ncc2CN(CCO)Cc2cccs2)c(F)c1,-,-,-,-,-,.,
O=C(O)c1ccc(/C=N/Nc2ccc(C(F)(F)F)cn2)cc1,-,.,-,-,-,.,
CCC1(CC)N=C(c2ccccc2)C(=S)N1,-,-,-,-,-,.,
COc1ccccc1N(C(=O)c1snc(C(N)=O)c1N)C(C(=O)NC1CCCC1)c1ccc2ncccc2c1 (stereo not given),-,-,-,-,-,.,
CC1CCCCC1NCC(=O)Nc1ccccc1-c1ccccc1 (stereo not given),.,-,48.2,-,-,53.2,
COc1ccc(C(C)=O)cc1CSc1nc2ccccc2c(=O)n1-c1cccc(C)c1,-,-,79.1,-,-,-,ATG4B confirm=49.5
CNc1nc(-c2ccc(S(=O)(=O)N3CCCCC3)cc2)cs1,.,-,-,-,-,.,
CC1CCC(NC(=O)c2cccc(S(=O)(=O)N3CCOCC3)c2)CC1 (stereo not given),.,.,.,-,-,.,
Cc1ccc(S(=O)(=O)N2CCN(C(=O)CSCc3ccc(C(C)C)cc3)CC2)cc1,.,-,-,-,-,.,
C/C(=C\COc1ccc2ccc(=O)oc2c1)CC[C@@H](O)C(C)(C)O,.,-,-,-,-,.,
COc1ccc(N2CCN(CCNC(=O)Nc3ccc(C)cc3Cl)CC2)cc1,-,-,-,-,-,.,
Cc1cc(C(=O)N/N=C/c2ccc(-c3cccc(Cl)c3Cl)o2)n[nH]1,-,-,50,-,-,-,
O=C(Nc1cccc([N+](=O)[O-])c1)C1C2CC/C=C\CCC21 (stereo not given),-,-,54,-,-,66,
Nc1c(C=C2C=CC(=O)C=C2)c(=O)nc2snc(SCc3ccccc3)n12,-,-,40,-,-,-,ATG4B confirm=76
CCOC(=O)C1=C(c2ccccc2)NC(SCC(=O)Nc2ccccc2C)=C(C#N)C1c1ccco1 (stereo not given),-,-,65.8,-,-,72.1,
CC(=O)N(C)c1cccc(-c2ccc3nnc(C)n3n2)c1,-,-,-,-,-,.,
CN(C)c1ccc(C=C2SC(=S)NC2=O)cc1,.,.,-,-,-,.,
COc1ccc(C2C(C(C)=O)=C(C)N=c3s/c(=C\c4cc(C)n(C)c4C)c(=O)n32)c(OC)c1 (stereo not given),-,-,55.9,-,-,73.1,
Oc1c(Br)cc(Br)cc1C=Nc1ccc2c(c1)OCO2,-,-,63,-,-,-,ATG4B confirm=48
CC(=O)CSc1ncnc2sc3c(c12)CCC(C)C3 (stereo not given),-,-,-,-,-,.,
CC(=O)N1CCC(C(=O)Nc2ccc(S(=O)(=O)NCCc3ccccc3)cc2)CC1,-,-,-,-,-,.,
O=C(NCc1ccccc1F)c1ccc2c(c1)OCO2,-,-,-,-,-,.,

# High-throughput results deposited in PubChem BioAssay by several laboratories.
